Only some compounds are listed: those with a hit (about 7.7% of all), similar ones and a draw of the others.
Sm TGR inh: qHTS Assay for the Inhibitors of Schistosoma Mansoni Peroxiredoxins. Schistosoma mansoni thioredoxin glutathione reductase (TGR), Q962Y6. purified TGR, DTNB reduction, TNB absorbance 405 nm. Potency, µM (titrated, usually from 114 µM), for inactives: at the top dose activity change, negative = inhibition, most hits filed as inhibitors. hit rate 3% among 360,000; also: potency is read from the fitted curve at half-maximal effect; nearly all actives have a fitted effect of over 60% in size
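Kinetic colorimetric format: TGR-catalysed, NADPH-driven DTNB reduction monitored via TNB absorbance. Enzyme dispensed at 20 nM; compound exposure 15 min at room temperature before reaction start.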
FMDV antiviral: High Throughput Screening for Foot and Mouth Disease Virus Antivirals | hit rate 1.2% among 410,000 | FMDV antiviral cell-based qHTS | AID 1159524, 2015 | Potency, µM (top dose mostly 57.9 µM), without a hit: at the top dose activity change, negative = inhibition, usual class: inhibitors; calls by dose curve; tested in HEK293T cells; also: read-out not given here; potency is read from the fitted curve at half-maximal effect; nearly all actives have a fitted effect of over 45% in size
HCMV inh: qHTS Assay for inhibitors of the human cytomegalovirus (HCMV); hit rate 4.5% among 410,000; HFF cells, HCMV-luciferase reporter, 72 h; stronger effect = lower value; activity change, negative = inhibition, % at 57.5 µM; AID 1259415, 2018; in the data active = activity change below about -60%; inconclusive = no clear call, values can overlap the other calls; inactive = above about -39%
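HFF cells seeded 16 h at 37C, treated with compounds, infected with luciferase-reporter HCMV at MOI 1 PFU/cell; luciferase read at 72 h post infection, normalized to buffer-only and Salinomycin controls.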
Giardia FBPA inh: qHTS Assay for Inhibitors of Fructose-1,6-bisphosphate Aldolase from Giardia Lamblia | A8B2U2 | purified Giardia FBPA | Potency, µM (doses to about 59.6 µM), inactives show at the highest dose activity, negative = inhibition, actives largely listed as inhibitors | hit rate 0.71% among 290,000 | AID 2451, 2010; also: potency is read from the fitted curve at half-maximal effect; nearly all actives have a fitted effect of over 55% in size
Target sequence (A8B2U2 whole entry, looked up): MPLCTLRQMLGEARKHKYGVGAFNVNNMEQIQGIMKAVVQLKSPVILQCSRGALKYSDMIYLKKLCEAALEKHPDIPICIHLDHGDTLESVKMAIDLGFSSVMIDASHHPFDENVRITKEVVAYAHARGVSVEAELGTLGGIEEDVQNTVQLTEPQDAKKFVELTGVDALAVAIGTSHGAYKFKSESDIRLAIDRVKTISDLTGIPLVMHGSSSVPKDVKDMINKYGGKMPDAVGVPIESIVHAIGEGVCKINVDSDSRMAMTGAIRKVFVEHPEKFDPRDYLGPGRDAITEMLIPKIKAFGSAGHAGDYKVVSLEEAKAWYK
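Giardia FBPA (40 nM reagent) was preincubated 10 min at RT with compound (up to 57.5 uM final), then substrate plus GAPDH/TPI/NAD/arsenate coupling system with diaphorase/resazurin was added; resorufin fluorescence (525/598 nm) was read after 20 min.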
Tb PYK inh: qHTS of Trypanosoma Brucei Inhibitors; pyruvate kinase (Trypanosoma brucei), Q57TT1; TbPYK enzyme, Kinase-Glo Plus ATP luminescence, 45 min; Potency, µM (series often up to 76.8 µM), without a hit: top-dose activity, negative = inhibition, usual class: inhibitors; hit rate 0.12% among 410,000; AID 624173, 2012; also: potency is read from the fitted curve at half-maximal effect; nearly all actives have a fitted effect of over 50% in size
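Glycolytic pyruvate kinase of T. brucei was incubated with substrate, test compound and 130 uM ADP for 45 minutes at room temperature. Luminescent Kinase-Glo Plus signal was measured after 10 minutes.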
RE007 growth inh: qHTS Assay for Inhibitors of the HIV-1 protein Vpr | hit rate 0.21% among 360,000 | Potency, µM (doses to about 92.2 µM), inactives show top-dose activity change, negative = less growth, hits mostly inhibitors | S. pombe RE007 Vpr strain, BacTiter-Glo ATP luminescence, 24 h; active = well fitted falling curve with a large enough effect; inconclusive = small, poorly fitted or top-dose-only effect; inactive = no such curve, though single readings can be large or run the other way; also: potency is read from the fitted curve at half-maximal effect; nearly all actives have a fitted effect of over 50% in size
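Fission yeast RE007 carrying one integrated HIV-1 vpr copy, seeded at OD 0.01 in PMG+AL medium with 23 nL pinned compound. Grown 24 h at 30 degrees; viability read by BacTiter-Glo luminescence after 5 min.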
* hit, by the source's call; ? = inconclusive; nt = no result shown; [ ] = remark or other dose. Unless noted, calls follow the shape of the dose curve; as a rule, active = well fitted curve in the direction sought with a large enough effect; inconclusive = small, poorly fitted or top-dose-only effect, or another doubt; inactive = no such curve, though single readings can be large; an effect the other way counts as inactive or inconclusive. % is scaled to controls: 0 for no effect and ±100 for the full control effect.

SMILES	Sm TGR inh	FMDV antiviral	HCMV inh	Giardia FBPA inh	Tb PYK inh	RE007 growth inh
COc1cc2ccccc2cc1C(=O)N1CCN(C(C)=O)CC1	-0.9%	-3.6%	18.1	nt	4.0%	-9.1%
Cc1c(C(=O)N2CCOCC2)sc2ncn(CC(=O)N3CCC(C)CC3)c(=O)c12	10.3%	-13.9%	nt	3.8%	0.3%	3.1%
O=C(Cn1ncc(Cl)c(Cl)c1=O)c1ccc2c(c1)OCCO2	nt	?	-81.1*	nt	-4.7%	13.2%
COc1ccc(/C=C/C(O)=C2/C(=O)NC3(C)CC2c2ccccc2O3)c(OC)c1OC (configuration not stated)	0.7%	?	-65.2*	-6.5%	1.6%	-0.9%
Cn1c(O)c(/C=N/NC(=O)c2ccncc2)c(=O)n(C)c1=S	20µM*	0.6%	119.0	-5.3%	-0.4%	-1.3%
O=C(Nc1ccc(C(=O)OCc2cc(=O)n3c4c(sc3n2)CCCC4)cc1)c1ccc(Cl)cc1	5.1%	-4.7%	?	nt	-13.7%	nt
O=C(c1ccco1)N1CCN(c2ncnc3scc(-c4cccs4)c23)CC1	-19.7%	22.4µM*	?	5.7%	1.1%	-4.6%
CC1CCc2c(sc3nnn(CC(=O)Nc4ccccc4Cl)c(=O)c23)C1 (configuration not stated)	8.7%	?	-5.2	nt	2.7%	nt
COc1cc(=O)n2c(c1C(=O)N(C)Cc1nccs1)CCN(Cc1cc3ccccc3s1)CC2	nt	-10.7%	nt	nt	nt	nt
COc1cc(CNCc2cc3ccc(F)cc3nc2N2CCOCC2)cc(OC)c1OC	nt	-0.4%	nt	nt	nt	nt
COc1cc(/C=C/c2ccc3cccc(O)c3n2)ccc1O	-2.9%	-23.4%	86.3	-8.7%	2.2%	nt
COc1cc(C2c3cc4c(cc3C(O)[C@H]3COC(=O)C23)OCO4)cc(OC)c1OC (some centres not stated)	nt	0.0%	nt	0.2%	nt	nt
CCN1CCN(c2cc(C)c3cc(NC(=O)/C=C/c4cccc(OC)c4OC)ccc3n2)CC1	4.9%	-11.5%	-99.7*	nt	11.5%	nt
COCCNc1nc(NCc2ccc(NC(C)=O)cc2)c2sc(-c3ccccc3)cc2n1	nt	-7.2%	-97.8*	nt	-4.9%	-12.8%
CC(=O)Nc1cc(C(=O)N2CC3(C)CC2CC(C)(C)C3)cc2ncn(CCc3ccccn3)c12 (configuration not stated)	nt	21.3%	nt	nt	nt	nt
Cn1c(-c2ccccc2)cnc1SCC(=O)NCc1ccco1	39.8µM*	nt	-29.8	-1.2%	2.6%	5.4%
Cc1ccc(-c2cc(C(=O)NCc3ccco3)c3ccccc3n2)o1	17.8µM*	-15.3%	-27.5	-9.3%	?	-18.4%
Cc1nn(Cc2ccc(Cl)c(Cl)c2)c(C)c1NC(=O)c1cc(-c2ccco2)on1	44.7µM*	?	?	-5.0%	-11.4%	-3.4%
Cc1cccc(OCC(=O)Nc2ccc(N3CCCC3)cc2)c1C	31.6µM*	nt	-22.4	-15.0%	0.4%	-5.4%
Cn1c(=O)c2c(nc(CN3CCN(Cc4ccccc4)CC3)n2Cc2ccccc2)n(C)c1=O	-19.5%	nt	nt	4.5%	nt	nt
COc1ccc(-c2cc(NC=O)c3ncc(-c4ccc(OC)c(OC)c4)n3c2)c(OC)c1	nt	-35.9%	-74.3*	nt	2.2%	-3.1%[18.4 µM]
Cc1ccc([C@@H]2CC(=O)[C@@H]3CN(S(=O)(=O)c4ccccc4C)[C@H](c4ccc(Cl)cc4)C[C@@H]3N2S(=O)(=O)c2ccc(C)cc2)cc1	nt	?	-93.8*	nt	8.2%	11.5%
CC(C)Cn1c(N)c(C(=O)CSc2ccccc2)c(=O)n(C)c1=O	0.7%	20µM*	-29.0	2.4%	-6.0%	3.3%
Cc1ccc(S(=O)(=O)N2[C@H](c3ccccc3)CC(=O)[C@@H]3CN(S(=O)(=O)c4ccccc4)[C@H](c4ccccc4)C[C@@H]32)cc1	nt	-2.4%	-14.3	nt	-11.2%	5.3%

Screening data: PubChem, National Center for Advancing Translational Sciences (NCATS)
